Source: PubChem
NS1 function inh: influenza NS1 inhibition; Potency, µM (highest dose often 46.1 µM), for inactives: at the top dose activity, positive = more growth; 0.4% of 270,000 active; AID 2326; calls by dose curve; further: potency means the concentration at half of the fitted maximal effect; actives are rising curves; nearly all actives have a fitted effect of over 50% in size
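In this qHTS, NS1 from influenza A is expressed in budding yeast, where it slows growth. Cells are switched from glucose to 2% galactose medium (pH 6.0, -URA), treated with compound, and growth recovery is read at OD600.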
Shiga inhibitor: blocks Shiga toxin action in Vero cells; Vero cells, Shiga toxin protein synthesis inhibition reporter; inhibition, % at 38.7 µM; 9.2% of 290,000 active; AID 2315; in the data active means inhibition mostly above about 28%, no sharp cut-off; inactive means mostly below about 43%; further: 0% is about no effect
Pf growth 48h: inhibits P. falciparum growth in the first generation, 48 h; Potency, µM (titrated, usually from 28.7 µM), inactives show top-dose activity change, negative = inhibition, most hits filed as inhibitors; P. falciparum luciferase growth in erythrocytes, 48 h; AID 504832; 5.9% of 310,000 active; further: potency means the concentration at half of the fitted maximal effect; on the % scale 0 is the no-effect control and ±100 the full control effect
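Luciferase-expressing parasites in RBCs, 2% Hct / 0.1% parasitemia final; RPMI 1640 + 0.5% Albumax; 37 C, 5% CO2, one generation; luminescence read-out, lower signal = inhibition.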
Pf growth 96h: inhibits malaria parasite growth, 96 h | P. falciparum luciferase reporter growth, 96 h | Potency, µM (titrated, usually from 28.7 µM), inactives show top-dose activity change, negative = inhibition, actives largely listed as inhibitors | 6.9% of 320,000 active | AID 504834; further: potency means the concentration at half of the fitted maximal effect; on the % scale 0 is the no-effect control and ±100 the full control effect
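Readout is luminescence from an integrated firefly luciferase in P. falciparum. Red cells, 2% hematocrit and 0.05% parasitemia final, were cultured with compound through two parasite generations (96 hours) at 37 C, 5% CO2.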
Giardia FBPA inh: blocks Giardia fructose-bisphosphate aldolase activity; purified Giardia FBPA; 0.71% of 290,000 active; Potency, µM (top dose mostly 59.6 µM), inactives show at the top dose activity, negative = inhibition, usual class: inhibitors; A8B2U2; further: potency means the concentration at half of the fitted maximal effect; on the % scale 0 is the no-effect control and ±100 the full control effect; nearly all actives have a fitted effect of over 55% in size
Target sequence (A8B2U2 whole entry, looked up): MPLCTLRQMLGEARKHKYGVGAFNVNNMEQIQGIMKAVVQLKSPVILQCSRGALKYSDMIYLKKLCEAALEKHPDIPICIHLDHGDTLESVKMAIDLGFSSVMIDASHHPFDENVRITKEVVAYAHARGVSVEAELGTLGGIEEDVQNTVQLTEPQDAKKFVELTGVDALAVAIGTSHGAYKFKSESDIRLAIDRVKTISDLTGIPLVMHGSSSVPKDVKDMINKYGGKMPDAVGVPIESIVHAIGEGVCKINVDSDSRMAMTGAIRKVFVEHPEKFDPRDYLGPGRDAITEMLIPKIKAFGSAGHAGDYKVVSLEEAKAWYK
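Giardia FBPA (40 nM reagent) was preincubated 10 min at RT with compound (up to 57.5 uM final), then substrate plus GAPDH/TPI/NAD/arsenate coupling system with diaphorase/resazurin was added; resorufin fluorescence (525/598 nm) was read after 20 min.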
Cycloheximide cs: counter-screen hit for Shiga toxin inhibitors, cycloheximide; cell reporter, cycloheximide protein synthesis inhibition counterscreen; 12% of 300,000 active; AID 2314; max response, %; in the data active means max response mostly above about 13%, no sharp cut-off; inactive means mostly below about 14%; further: read at 38.3 µM for the half of the compounds with a filed dose; 0% is about no effect
Numbers without * were called inactive; i = inactive; ? = inconclusive; / = no result given; ! = not active in a repeat; [ ] = another dose, or the depositor's remark. Most compounds without a hit are left out; they make up all but 21% or so of the library. Unless noted, the call rests on the fitted dose curve; in most records, active means well fitted curve in the direction sought with a large enough effect; inconclusive means small, poorly fitted or top-dose-only effect, or another doubt; inactive means no such curve, though single readings can be large; an effect the other way counts as inactive or inconclusive.

SMILES	NS1 function inh	Shiga inhibitor	Pf growth 48h	Pf growth 96h	Giardia FBPA inh	Cycloheximide cs
Cc1ccc(C2=NN(S(=O)(=O)c3ccccc3)C(c3ccccc3O)C2)cc1 (configuration not stated)	/	69*	?	?	-11%	20*
Cc1ccc(Cn2ccc(=O)c(OCc3c(Cl)cccc3Cl)c2C)cc1	-1%	-12	/	4.1µM*	-6%	-1
CN1[C@@H](CC(=O)c2ccccc2)CCC[C@H]1C[C@H](O)c1ccccc1	-1%	-15	13µM*	17µM*!	-3%	-5
COCCCNC(=O)c1c[nH]c2ccc(S(=O)(=O)N3CCc4ccccc43)cc2c1=O	/	-7	12µM*	5%	1%	-1
COc1ccc(S(=O)(=O)N2CCN(CC(=O)Nc3cc(Cl)ccc3Cl)CC2)cc1	/	/	-9%	10%	/	/
OCCCn1c(-c2ccccc2)csc1=Nc1ccccc1	/	73*	?	?	-4%	32
COc1ccc(/C=C/c2nnc(NC(=O)c3ccco3)s2)cc1	-3%	41	4%	-3%	4%	9
CCc1ccc(NC(=S)N2CCCCCCC2)cc1	/	68*	127%	116%	-2%	56*
OC1(C(O)(c2ccc(-c3ccccc3)cc2)c2ccc(-c3ccccc3)cc2)CCCCC1	-8%	/	/	/	/	/
Cc1ccsc1C1NC(=O)c2c(sc3c2CCN(C)C3)N1 (configuration not stated)	?	-4	/	?	?	1
O=C(CN1CCN(S(=O)(=O)c2ccccc2)CC1)NCCc1ccccc1	8%	-10	19%	-28%	/	-6
COC(=O)N/N=C/c1ccccc1Cl	/	21	i	78%	-2%	9
CCN(CC)CCCC(C)NC(=O)c1cccc(S(=O)(=O)N2CCc3ccccc32)c1 (configuration not stated)	/	31	0%	-5%	-7%	-3
O=C(NCCCN1CCN(CCCNC(=O)c2cc([N+](=O)[O-])ccc2Cl)CC1)c1cc([N+](=O)[O-])ccc1Cl	3%	-7	4.7µM*	?	5%	-2
COc1ccc(-c2cc(-c3ccccc3)nc(-c3ccc4c(c3)NC(=O)CO4)c2)cc1	0%	25	?	/	-8%	9
NS(=O)(=O)c1cccc(NC(=O)c2ccccc2NS(=O)(=O)c2ccc(F)cc2)c1	12%	-8	-13%	-3%	-1%	9
CN(C)c1ccnc(Oc2ccccc2)c1C#N	2%	19	22%	26%	2%	12
Oc1ccccc1/C=N/NC(=S)NC1CC2CC1C1C=CCC21 (configuration not stated)	4%	49*	3.3µM*	1.9µM*	5%	53*
O=C1c2ccccc2S(=O)(=O)N1CC(O)COc1ccc(Br)cc1 (configuration not stated)	-13%	33	-3%	244%	1%	28*
OCC[C@@H]1C[C@H](O)[C@@H](O)[C@@]2(CCCc3ccccc3O2)O1	-12%	-3	16%	18%	-20%	-4
CCOCc1nnc(NC(=O)c2ccc(NC(C)=O)cc2)s1	2%	-3	-7%	17%	15%	-6
Cc1cc(C)cc(SCc2noc(C(=O)NCCCN3CCOCC3)c2C(=O)NCCCN2CCOCC2)c1	6%	-7	9.3µM*	?	4%	-2
Cc1cccc(N2CCN(C(=O)CCS(=O)(=O)c3ccc4c(c3)NC(=O)CO4)CC2)c1C	-1%	-11	-19%	0%	-7%	-3
Cc1c(C(=O)N2CCOCC2)cc(C(C)(C)C)n1-c1ccccc1	5%	-14	9.3µM*	9.3µM*	0%	1
O=S(=O)(NCC1CCCO1)c1ccc(Cl)cc1 (configuration not stated)	7%	-1	14%	6%	-9%	-1
SMILES	NS1 function inh	Shiga inhibitor	Pf growth 48h	Pf growth 96h	Giardia FBPA inh	Cycloheximide cs
COc1ccc(NC(=O)Nc2ccc3nccnc3c2)cc1	-6%	80	104%	?	-9%	22*
Fc1ccccc1NC(=S)N1CCC(c2ccccc2)C1 (configuration not stated)	/	164*	50%	8%	2%	62*
Fc1cccc2sc(Nc3nc4c(F)cccc4s3)nc12	16%	38*	72%	?	2%	63*
O=C1NC(Cc2c[nH]c3ccccc23)C(=O)N1Cc1ccc(CN2C(=O)NC(Cc3c[nH]c4ccccc34)C2=O)cc1 (configuration not stated)	?	-8	5.2µM*	-19%	-5%	1
O=C1c2ccccc2S(=O)(=O)N1CC(O)COc1ccc(Cl)cc1 (configuration not stated)	-66%	38	10%	6.6µM*	-1%	9
O=C(COC(=O)CNS(=O)(=O)c1c(F)cccc1F)NC(=O)NC1CCCCC1	/	/	0%	-27%	/	/
CCc1cccc2c1NC(=O)C21OCCO1	1%	-10	24%	?	5%	-7
CC(OC(=O)CCN=C1NS(=O)(=O)c2ccccc21)C(=O)Nc1ccc(S(N)(=O)=O)cc1 (configuration not stated)	/	/	-1%	1%	/	/
O=C(NNC(=O)C1CCN(c2ncccn2)CC1)c1ccc(F)cc1	-6%	-6	4%	-16%	-10%	-2
CCC(=O)NC(c1ccc(C)cc1)c1cc([N+](=O)[O-])c2cccnc2c1O (configuration not stated)	15%	-6	?	20%	?	1
CCCn1cnnc1CNC(=O)C1CCC(=O)N(CCCc2ccccc2)C1 (configuration not stated)	-3%	0	15%	?	17%	5
COc1ccc(S(=O)(=O)NCCC(=O)NCc2ccccc2)cc1	-4%	-20	-18%	?	0%	-1
COc1ccc(NC(=O)Nc2ccccc2F)c([N+](=O)[O-])c1	-5%	69*	82%	?	5%	26*
Nc1ccc(N(S(=O)(=O)c2ccccc2)S(=O)(=O)c2ccccc2)c(Cl)c1	-10%	/	/	/	/	/
C/C(=N\NC(=O)Cn1nc(C)c([N+](=O)[O-])c1C)c1ccco1	2%	-4	12%	6%	-4%	-1
CC1N(C)c2cc(NC(=O)c3ccco3)ccc2C1(C)C (configuration not stated)	-85%	74*	-71%	16%	?	44*
Cc1ccc(C)c(NC(=O)CN(C)C(=O)c2cc(-c3cccs3)nn2-c2ccccc2)c1	18%	-7	-4%	0%	/	2
Cc1c(C(=O)Nc2ccccc2F)sc2nc3n(c(=O)c12)CCC3	-6%	95*	116%	-7%	/	45*
Cc1cc(C(=O)N/N=C/c2cccc([N+](=O)[O-])c2)c2ccccc2n1	2%	15	13%	11%	-19%	-3
O=C(O)C1CC=CC2CCN(C3CC3)C(=O)C21 (configuration not stated)	/	17	/	/	2%	8
NS(=O)(=O)c1cccc(NC(=O)c2ccc3nc[nH]c3c2)c1	2%	-4	7%	?	9%	-2
N#C/C(=C\c1ccc(Sc2ccc(Cl)cc2)o1)c1nc2ccccc2[nH]1	-38%	4	0.19µM*	-12%	-22%	6
CCc1sc(C(=O)NCCc2ccc(S(N)(=O)=O)cc2)cc1Br	2%	-10	3%	?	-10%	-1
CCOc1ccc(S(N)(=O)=O)cc1-c1nc2c(C(C)(C)C)nn(C)c2c(=O)[nH]1	-2%	-6	?	?	-13%	-4
